High-throughput results from PubChem BioAssay.
A selection: hits, their analogues and other compounds. The true share with any hit is near 0.72%.
Phagocytosis inh: blocks phagocytosis by macrophages; J774A.1 macrophage IgG-bead phagocytosis, imaging; inhibition, % at 5 µM; hit rate 0.07% among 110,000; AID 1029;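 active means inhibition above the mean of the plate negative controls plus 5 SD, cut at about 13% in these data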;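 further: phagocytic index as fraction of beads internalized from green versus red external bead signal; plate controls were DMSO negative control for no effect and cytochalasin-D positive control for full effect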
MRP-1 activ: MRP-1 activation; H69AR cells + doxorubicin, viability rescue, CellTiter-Glo; viability increase, % at 10 µM; hit rate 0.61% among 140,000; AID 799;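 active means viability gain under doxorubicin at or above a set limit, the compound median plus 3 SD, cut at about 4.7% in these data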;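 further: MRP-1 overexpressing cells given doxorubicin 25 µM after compound pretreatment; 18-22 h compound pretreatment then 72 h with doxorubicin before readout; 0% = doxorubicin-only wells and 100% = vehicle-treated cells without doxorubicin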
MRP resist rev: MRP-mediated drug resistance reversal; H69AR cells + 2 uM doxorubicin, CellTiter-Glo, 72 h; differential viability (reversal), % at 10 µM; hit rate 0.04% among 85,000; AID 602;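 active means viability drop by adding the cancer drug above about 55%, with treated viability meeting a 40% cutoff, limit read from the data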;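 further: viability without doxorubicin minus viability with 2 µM doxorubicin for each compound; larger differential means the compound sensitizes cells more to doxorubicin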
* = called active by the depositor; . = no result given.

SMILES	Phagocytosis inh	MRP-1 activ	MRP resist rev
CCOC(=O)c1cc(NC(=O)Nc2ccccc2OC)c(C)nc1C	0	-1	-4
COC(=O)N/N=C/c1ccc(-c2cc(Cl)ccc2Cl)o1	-14	4.9*	.
CCCCCNC(=O)Cc1cc(=O)[nH]c(=O)[nH]1	0	-3	-3
COC(=O)c1cnn(-c2cc(Oc3ccccc3)ncn2)c1N	-1	5.7*	.
CC(=O)NC1=NN(c2ccccc2)C(=O)C1	.	-2	.
S=C(NCc1ccccn1)Nc1cccc(Cl)c1	.	-1	.
CC(NC(=O)/C=C/c1cnc2ccccc2n1)C12CC3CC(CC(C3)C1)C2 (configuration not stated)	-5	-5	.
CCCN1C(=O)/C(=N\OCC(=O)NC23CC4CC(CC(C4)C2)C3)c2ccccc21	-2	5.7*	.
NNC(=O)CNC(c1ccccc1)c1cc(Br)ccc1NC(=O)c1cccc(Cl)c1 (configuration not stated)	4	11*	.
CCc1nccn1C(=O)c1cnn2c(C(F)F)cc(-c3ccccc3)nc12	2	2	.
COc1ccccc1-c1cc(SC)c(C#N)c(=O)o1	-2	-1	.
CC(C)(C)NC(=O)COC(=O)c1snc(C(=O)NC2CCCCC2)c1N	1	2	14
Cc1cc(C)c(S(C)(=O)=O)c(Sc2ccc(Cl)cc2)n1	.	5.4*	.
CCCCOc1ccc(C(=O)Oc2ccc(C)nc2)cc1	-3	5.5*	6
Cc1nc(N2CCN(Cc3ccc4c(c3)OCO4)CC2)nc2c1C(=O)CC(c1ccco1)C2 (configuration not stated)	0	2	.
COc1ccc(NS(=O)(=O)c2ccc3nc(COc4ccc5ccccc5c4)[nH]c3c2)cc1	-5	-1	.
CCOC(=O)c1c(N2C(=O)C3C4C=CC(C4)C3C2=O)sc2c1CCC(C)C2 (configuration not stated)	-6	-1	.
C/C(=N\OC(=O)c1cccc(C)c1)c1sc(-c2ccccc2)nc1C	.	4.7*	.
O=C(O)c1ccc(N/N=C/c2cccc(F)c2)cc1	-7	1	.
Cc1ccnc(NC(=S)NC(=O)c2cccs2)c1	-3	-3	.
CCN=C1S/C(=C\c2sccc2C)C(=O)N1CC	-9	1	.
COC(=O)c1ccc(OC)c(CSc2nnc(COc3ccc(Cl)cc3)o2)c1	.	6.9*	10
O=C(Nc1ccccc1N1CCN(C(=O)c2ccc(Cl)cc2)CC1)c1ccc(Br)cc1	-1	-2	4
CC(=O)/C(C#N)=C1\NC(=O)C(Cc2ccccc2Cl)S1 (configuration not stated)	.	1	3
CCN1CCN(c2cc3c(nn2)Oc2ccccc2N3C)CC1	.	0	.
SMILES	Phagocytosis inh	MRP-1 activ	MRP resist rev
CCOC(=O)c1sc(Nc2cccc(C)c2C)nc1C	.	-3	3
O=C(NC(=S)Nc1ccccc1N1CCCC1)c1ccc(-c2cccc([N+](=O)[O-])c2)o1	-1	-2	22
c1csc(COc2ccccc2CNC2CCCCC2)c1	-10	-4	.
CCOc1ccccc1NC(=O)c1ccc(Cl)c(NC(=O)CC(c2ccccc2)c2ccccc2)c1	1	1	.
S=C(NCc1ccccn1)Nc1ccccc1Cl	-7	8.2*	.
CCOC(=O)c1[nH]c2ccccc2c1NC(=O)c1ccc(S(=O)(=O)N2CCCC2)cc1	.	-4	.
CC(C)CC(=O)O/N=C1\C(=O)N(Cc2ccc(Cl)cc2)c2ccc([N+](=O)[O-])cc21	2	-2	.
O=C(NC(=S)Nc1ccccc1N1CCCCC1)c1ccc(-c2cccc([N+](=O)[O-])c2)o1	2	8.0*	-2
CCOc1ccc(Cl)cc1CSc1ncn[nH]1	0	4	.
Cc1c(N2C(=O)/C(=C/c3ccccc3)SC2=S)c(=O)n(-c2ccccc2)n1C	.	8.0*	.
COc1ccc(NC(=O)CC2C(=O)N(c3ccc(Cl)cc3)C(=S)N2NC(=O)c2cccc(F)c2)cc1 (configuration not stated)	.	5.1*	.
COc1ccc(C(C)NC(=O)C2C(=O)NC3(C)CC2c2ccccc2O3)cc1 (configuration not stated)	0	-3	11
C/C=C(\C)c1nnc(NC(=O)c2ccco2)s1	1	0	-7
CC(/C=C1\SC(=O)N(CC(=O)Nc2ccc(O)cc2)C1=O)=C\c1ccccc1	.	8.7*	.
CCOc1ccccc1NC(=O)c1cccc(NC(=O)CC(c2ccccc2)c2ccccc2)c1	.	8.6*	.
Cc1cccc(Oc2nc(CN3CCOCC3)nc3sc4c(c23)CCCC4)c1	0	-4	.
c1ccc(N2CCN(c3ccccc3)C2c2cccnc2)cc1	.	-4	60*
O=c1[nH]c(N/N=C/c2ccccc2Br)nnc1-c1ccccc1	-4	4.8*	.
COc1ccc(Cc2nnc(NC(=O)c3c(-c4ccccc4)noc3C)s2)cc1	-1	3	-48
Cc1ccc(/C=C2\SC(=S)N(c3c(C)n(C)n(-c4ccccc4)c3=O)C2=O)cc1	.	7.6*	.
CCn1c(NC(=O)Nc2cccc(C)c2C)cc2sccc21	0	-4	.
C=C(Cl)COc1ccc2c(CCCC)cc(=O)oc2c1	-1	6.2*	18
CCOC(=O)N1CCN(C(=S)Nc2ccc(C)cc2)CC1	-5	1	.
O=C(NC(=S)Nc1ccccc1N1CCOCC1)c1ccc(-c2cccc(Cl)c2)o1	-1	5.2*	.
CC1=NN(C(N)=S)C(=O)C1N=Nc1ccc(C)cc1C (configuration not stated)	0	-2	.
SMILES	Phagocytosis inh	MRP-1 activ	MRP resist rev
Cc1ccc(-c2nnc(CSc3nc(C(C)C)nc4sc(C)c(C)c34)o2)cc1	.	1	7
CC1CCCN(C(=S)Nc2ccc3nc4n(c(=O)c3c2)CCCCC4)C1 (configuration not stated)	-10	0	.
O=C(Nc1nnc(SCc2ccc(Cl)cc2)s1)C1CCCO1 (configuration not stated)	0	-1	1
N#Cc1c(Cl)nc(SCc2ccccc2)nc1-c1ccccc1	7	-2	.
C=CCSc1nc2sc(C)c(C)c2c(=O)n1CC=C	.	3	22
O[C@H]1COC2C1OC[C@@H]2O (some centres not stated)	.	-1	.
Cc1ccc(S(=O)(=O)N2CCCC(c3nc(-c4ccc(C)o4)no3)C2)cc1 (configuration not stated)	-2	0	17
Cc1ccc(OCCOCCN(C)C)c(Cl)c1	2	-3	.
CCOC(=O)Nc1ccc(C)cc1C	-1	-2	6
O=C1CC(N2CCC(c3nc4ccccc4o3)CC2)C(=O)N1c1ccc(Cl)cc1 (configuration not stated)	.	.	-1
CC(C)c1ccc(C(=O)CSc2ncn[nH]2)cc1	-2	6.6*	22
COc1ccc(N2C(=O)CC(N3CCC(O)(c4ccc(Br)cc4)CC3)C2=O)cc1 (configuration not stated)	-2	-1	10
CC(/C=N/NC(=O)c1c(Br)cnn1C)=C\c1ccccc1	-2	1	.
Cn1c(=O)c(NCCc2ccccc2)c2c3c(cccc31)C(=O)c1ccccc1-2	-1	-4	64*
COc1cccc(/C=N/NC(=O)CNC(=O)c2ccc3c(c2)OCCO3)c1O	-6	5.9*	.
COc1cc(/C=C2\C(=O)ON=C2c2ccccc2)cc(OC)c1OC	.	1	.
